High-throughput results as filed in PubChem.
Sampled rows, rich in hits. Any-hit rate of the full collection: about 19%.
AMA1 RON2 block: AMA1-RON2 (P. falciparum) interaction inhibition; AlphaScreen AMA1-biotinylated RON2 peptide binding; Potency, µM (series often up to 58.2 µM), without a hit: top-dose activity change, negative = inhibition, actives largely listed as inhibitors; 0.2% of 360,000 active;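 further: potency means the concentration at half of the fitted maximal effect; 0% = vehicle wells and -100% = peptide control; nearly all actives have a fitted effect of over 45% in size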
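AMA1 (3D7) with his tag at 25 nM final met compounds first, then biotinylated RON2 peptide at 25 nM; detection used donor plus acceptor beads, 10 µg/mL apiece, read by AlphaScreen after 30 min at room temperature.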
Pf growth 48h: inhibits P. falciparum growth in the first generation, 48 h | P. falciparum luciferase growth in erythrocytes, 48 h | Potency, µM (doses to about 28.7 µM), for the others: at the top dose activity change, negative = inhibition, actives largely listed as inhibitors | 5.9% of 310,000 active; further: potency means the concentration at half of the fitted maximal effect; on the % scale 0 is the no-effect control and ±100 the full control effect
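Growth was read as firefly luciferase luminescence after a 48 h, 37 C, 5% CO2 exposure of compounds to reporter-bearing P. falciparum cultures (0.1% parasitemia, 2% hematocrit final) in Albumax-supplemented RPMI 1640.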
SARS PLP yeast: inhibitors of SARS-CoV papain-like protease in yeast | Potency, µM (top dose mostly 32.9 µM), inactives show at the highest dose activity, positive = growth rescue, usual class: activators | 0.19% of 330,000 active | S. cerevisiae expressing SARS-CoV PLpro, growth rescue; calls by dose curve; further: potency means the concentration at half of the fitted maximal effect; 0% is about no effect; nearly all actives have a fitted effect of over 55% in size
Shiga inhibitor: inhibitors of Shiga toxin in Vero cells; Vero cells, Shiga toxin protein synthesis inhibition reporter; inhibition, % at 38.7 µM; 9.2% of 290,000 active; AID 2315; in the data active means inhibition mostly above about 28%, no sharp cut-off; inactive means mostly below about 43%; further: 0% is about no effect
Cycloheximide cs: counter-screen hit for Shiga toxin inhibitors, cycloheximide; max response, %; 12% of 300,000 active; AID 2314; cell reporter, cycloheximide protein synthesis inhibition counterscreen; in the data active means max response mostly above about 13%, no sharp cut-off; inactive means mostly below about 14%; further: read at 38.3 µM for the half of the compounds with a filed dose; 0% is about no effect
Pf growth 96h: inhibits malaria parasite growth, 96 h. P. falciparum luciferase reporter growth, 96 h. Potency, µM (series often up to 28.7 µM), without a hit: at the top dose activity change, negative = inhibition, usual class: inhibitors. 6.9% of 320,000 active; further: potency means the concentration at half of the fitted maximal effect; on the % scale 0 is the no-effect control and ±100 the full control effect
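Delayed-death screen, second-generation endpoint: infected erythrocytes, 2% hematocrit, 0.05% parasitemia final; 96 hours at 37 C, 5% CO2; luciferase detection reagent; luminescence decrease equals reduced growth.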
An asterisk follows results filed as active; i = inactive; ? = inconclusive; nt = no result given; [ ] = remark or other dose. Unless noted, the call rests on the fitted dose curve; in most records, active means well fitted curve in the direction sought with a large enough effect; inconclusive means small, poorly fitted or top-dose-only effect, or another doubt; inactive means no such curve, though single readings can be large; an effect the other way counts as inactive or inconclusive.

SMILES	AMA1 RON2 block	Pf growth 48h	SARS PLP yeast	Shiga inhibitor	Cycloheximide cs	Pf growth 96h
CC(C)NC(=O)c1onc(CSc2ccc(Cl)cc2)c1C(=O)NC(C)C	8%	5.2µM*	-7%	-2	-2	3.3µM*
O=C1NC(=S)N/C1=C\C=C\c1ccccc1	-2%	59%	-6%	50*	30*	37%
O=C(Nc1ccc2ccccc2n1)c1ccccc1	3%	-3%	-2%	66*	49*	i
O=c1cc(-c2ccccc2F)oc2ccccc12	17%	349%	-29%	59*	28*	356%
CCOC(=O)c1c(-c2cccs2)csc1NC(=O)C(C)(C)C	11%	13µM*	-35%	-14	6	nt
COc1ccc(C)cc1-n1nnnc1SCc1cn2ccsc2n1	-4%	0%	0%	-20	1	21%
CCN(CC)C(=O)Cn1cc(SCC(=O)NC2CCCCC2)c2ccccc21	-2%	nt	nt	nt	nt	nt
C=CCn1c(O)c(/C(C)=N/N2CCCCC2)c(=O)[nH]c1=O	10%	-4%	-3%	75*	38	-2%
CCN1C(=O)N(CC)C(=O)C2(Cc3ccccc3N3CCN(c4ccccc4)CC32)C1=O (configuration not stated)	-8%	?	-1%	70*	36*	?
C=CCN(C(=O)CCC(=O)Nc1cc(C)on1)C(C(=O)NC(C)(C)C)c1ccc(OC)cc1 (configuration not stated)	10%	-10%	0%	-15	-1	1%
CN=C1CC(C)(C)CC(=O)/C1=C(/O)CCCN1C(=O)c2ccccc2C1=O	0%	-5%	-1%	12	5	-5%
S=c1[nH]nc(-c2cccs2)n1/N=C/c1c(Cl)cccc1Cl	54%	-1%	-1%	-4	3	1%
Cc1nc2c(ccc3nc(NC(=O)Cc4cccc5ccccc45)sc32)s1	-5%	?	-10%	-7	-4	?
CCCc1nnc(SCC(=O)Nc2nccs2)o1	102%	9.3µM*	nt	-3	-2	8%
COc1ccc(/C=C\C(=O)NCC(=O)N/N=C/c2cccc(OC)c2O)cc1	103%	0%	-2%	12	14	70%
Cc1ccc(Cn2nnnc2CN2CCC(NC(=O)c3ccc(Br)cc3)CC2)cc1	-7%	3.7µM*	7%	4	-3	?
O=S(=O)(N/N=C/c1ccccc1F)c1ccccc1	1%	-2%	-2%	-6	9	0%
CC(C)(C)c1ccc(C(=O)Nc2ccc(NC(=O)c3ccco3)cc2)cc1	-5%	?	-2%	-22	-1	10µM*
CC1CCN(CCCNC(=O)C2CCN(S(=O)(=O)N3CCC4(CC3)OCCO4)CC2)CC1	0%	22%	0%	-11	1	?
COC(=O)[C@H]1[C@@H](C)N(CCc2cc(OC)c(OC)c(OC)c2)C(=O)N[C@H]1c1ccccc1	-2%	nt	nt	nt	nt	nt
COc1cc2ncnc(NCCc3ccccc3)c2cc1OC	-9%	10µM*	1%	-11	-3	?
O=C(CNc1cccc2ccccc12)N/N=C/c1ccc(OC(=O)/C=C/c2ccco2)cc1	-11%	?	1%	-12	1	-7%
O=C(NC(=S)Nc1ccccc1CO)C1CCCCC1	5%	nt	-9%	nt	nt	nt
C/C(=N/NC(=O)c1cc(C2CC2)[nH]n1)c1cccs1	37%	nt	-6%	5	25*	18%
COc1ccc(-c2cc(=O)[nH]c(=S)[nH]2)cc1	72%	1%	-2%	-8	-3	?
SMILES	AMA1 RON2 block	Pf growth 48h	SARS PLP yeast	Shiga inhibitor	Cycloheximide cs	Pf growth 96h
COc1ccccc1-n1c(=O)oc2ccc(Cl)cc2c1=O	5%	?	-27%	86*	59*	-27%
CC(C)c1onc(C(=O)NC2CCCCC2)c1[N+](=O)[O-]	?	14%	4%	13	20	-27%
O=C(C[C@@H]1C/C=C\CCCC(=O)OC[C@@H](c2ccccc2)NC1=O)NCCO	-2%	nt	-4%	nt	nt	nt
Cc1nnc(N2C(=O)C(O)=C(C(=O)c3ccco3)C2c2ccc(C(C)(C)C)cc2)s1 (configuration not stated)	-3%	26%	24%	21	12*	43%
COc1ccc(C2=NOC(C(=O)NCC(C)C)C2)cc1 (configuration not stated)	3%	73%	2%	61*	45*	nt
CCn1c(SCC(=O)c2ccc(Cl)cc2)nnc1C(C)C	0%	32%	-25%	116*	34*	?
O=C(N/N=C/c1ccc(N2CCOCC2)cc1)c1ccccc1OCCOc1ccccc1	-2%	?	-3%	12	10	?
COC(=O)c1c(O)cc(C(C)(C)C)n(-c2ccccc2)c1=O	-8%	3%	0%	-8	-3	5%
C=C(CCC(=O)c1ccccc1)C(=O)c1ccccc1	-8%[2.32 µM]	4%	-91%	4	17*	-15%
CCC(CC)C(=O)Nc1ccc(Nc2ccccc2)cc1	-8%	16%	5%	28	19*	-29%
O=C(COC(=O)c1ccccc1O)Nc1cccnc1Cl	1%	3%	7%	13	2	-16%
c1ccc(-c2nnc(-c3ccncc3)o2)cc1	12%	nt	12%	79	40*	61%
O=C(NCCc1ccc(F)cc1)c1ccncc1	11%	12%	-5%	87*	16*	3%
CCCN1CCN(S(=O)(=O)c2ccc(-c3cc(C)no3)s2)CC1	-1%	-1%	9%	-2	-2	?
CC(=O)Nc1ccc(SCCN2CC[C@@H](C)CCC2=O)cc1	8%	60%	0%	nt	nt	31%
N#Cc1ccccc1NC(=O)COC(=O)CSc1nc2ccccc2o1	-2%	26%	-19%	-5	1	1µM*
Cc1ccc(-c2c(C)n([O-])c3c([n+]2=O)CCCCC3)cc1	-1%	2%	16%	-13	-4	-1%
Cn1ncc([N+](=O)[O-])c1C(=O)Nc1ccc(-c2nc3ccccc3o2)cc1	-8%	6%	0%	41*	24*	4.7µM*
CCNc1nnc(CSc2nc3ccccc3s2)s1	53%	74%	-35%	60*	37*	11%
